Results filed as inconclusive are left out. Calls of active or inactive are those of the source. Unless noted, calls come from the whole dose curve; as a rule, active = well fitted curve in the direction sought with a large enough effect in the repeat runs; inconclusive = weak or mixed curves; inactive = no such curve, though single readings can be large; an effect the other way counts as inactive or inconclusive.
What was measured:
[1] = target: Aryl hydrocarbon receptor (Homo sapiens) (UniProt P35869); assay: qHTS assay to identify small molecule that activate the aryl hydrocarbon receptor (AhR) signaling pathway (AID 743085);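 note: HG2L7.5c1 human HepG2 liver cells with stably integrated DRE-driven firefly reporter; series mostly up to about 70 µM; nearly all actives have a fitted effect of over 15% in size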
Sequence of Aryl hydrocarbon receptor (Homo sapiens) (P35869 whole entry, looked up): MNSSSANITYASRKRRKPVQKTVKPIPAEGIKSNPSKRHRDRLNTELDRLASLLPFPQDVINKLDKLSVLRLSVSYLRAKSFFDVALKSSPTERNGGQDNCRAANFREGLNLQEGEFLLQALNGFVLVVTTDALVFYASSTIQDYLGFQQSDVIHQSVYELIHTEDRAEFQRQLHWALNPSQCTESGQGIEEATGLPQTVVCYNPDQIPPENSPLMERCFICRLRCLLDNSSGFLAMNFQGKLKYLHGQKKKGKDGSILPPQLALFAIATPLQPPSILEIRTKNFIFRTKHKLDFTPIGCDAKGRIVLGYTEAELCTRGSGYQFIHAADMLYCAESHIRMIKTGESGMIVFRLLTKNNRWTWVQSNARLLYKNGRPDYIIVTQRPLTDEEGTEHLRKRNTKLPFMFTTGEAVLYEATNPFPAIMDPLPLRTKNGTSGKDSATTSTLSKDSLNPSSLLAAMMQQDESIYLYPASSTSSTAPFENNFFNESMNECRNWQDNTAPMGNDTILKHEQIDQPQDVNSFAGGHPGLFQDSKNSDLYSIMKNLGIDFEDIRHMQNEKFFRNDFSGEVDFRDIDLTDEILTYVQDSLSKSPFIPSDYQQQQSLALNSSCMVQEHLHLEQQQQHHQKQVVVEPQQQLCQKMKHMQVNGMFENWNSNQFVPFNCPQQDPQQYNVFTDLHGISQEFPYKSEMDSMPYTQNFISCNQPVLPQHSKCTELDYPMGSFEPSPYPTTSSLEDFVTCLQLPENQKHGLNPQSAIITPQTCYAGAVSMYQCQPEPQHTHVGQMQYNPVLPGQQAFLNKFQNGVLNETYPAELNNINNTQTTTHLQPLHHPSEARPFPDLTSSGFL
Outline: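 Stably transfected human liver carcinoma cells (HG2L7.5c1; 20 DRE-firefly luciferase) were incubated 5 h, dosed, and kept 24 h at 37C. Agonism was scored from increased luciferase luminescence.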

[2] = qHTS assay to identify small molecule that activate the aryl hydrocarbon receptor (AhR) signaling pathway - cell viability counter screen (AID 743086);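 note: HepG2 liver cells carrying the AhR DRE luciferase reporter; series mostly up to about 70 µM; nearly all actives have a fitted effect of over 45% in size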
Outline: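 Cytotoxicity counter screen: CellTiter-Fluor signal (30 min, 37 C) in 4000 HepG2 cells/well carrying the DRE-luciferase reporter, following 24 h compound exposure at 37 C.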

[3] = target: Peroxisome proliferator-activated receptor gamma (Homo sapiens) (UniProt P37231); assay: qHTS assay to identify small molecule agonists of the peroxisome proliferator-activated receptor gamma (PPARg) signaling pathway (AID 743094; active = well fitted activation curve with a large enough effect in the signal ratio in the repeat runs, not every such curve was filed as active; the % refers to the signal ratio)
Sequence of Peroxisome proliferator-activated receptor gamma (Homo sapiens) (P37231 whole entry, looked up): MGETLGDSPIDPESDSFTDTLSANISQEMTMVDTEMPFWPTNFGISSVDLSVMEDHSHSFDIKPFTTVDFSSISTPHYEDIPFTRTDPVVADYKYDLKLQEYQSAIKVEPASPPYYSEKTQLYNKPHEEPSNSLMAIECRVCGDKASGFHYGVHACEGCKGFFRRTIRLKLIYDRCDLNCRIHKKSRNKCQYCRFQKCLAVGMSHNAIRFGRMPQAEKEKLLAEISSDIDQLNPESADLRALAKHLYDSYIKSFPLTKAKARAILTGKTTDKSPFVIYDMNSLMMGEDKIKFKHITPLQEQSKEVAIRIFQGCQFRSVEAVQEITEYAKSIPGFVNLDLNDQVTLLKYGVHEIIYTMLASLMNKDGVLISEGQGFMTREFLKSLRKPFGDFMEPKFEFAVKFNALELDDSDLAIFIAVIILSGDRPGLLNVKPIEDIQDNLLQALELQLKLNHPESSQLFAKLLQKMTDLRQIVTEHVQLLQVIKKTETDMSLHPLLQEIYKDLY
Outline: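 Fluorescence-based beta-lactamase readout in HEK293H PPARg UAS-bla cells after 17 h compound exposure (37C) and 1 h B/G FRET substrate incubation at room temperature.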

[4] = target: Peroxisome proliferator-activated receptor gamma (Homo sapiens) (UniProt P37231); assay: qHTS assay to identify small molecule antagonists of the peroxisome proliferator-activated receptor gamma (PPARg) signaling pathway (AID 743191; calls by dose curve; note: series mostly up to about 63 µM; nearly all actives have a fitted effect of over 30% in size)
Outline: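 Beta-lactamase reporter under UAS control in HEK293H PPARg-bla cells; compound treatment 17 h at 37C. Read-out: fluorescence intensity after 1 h room-temperature incubation with LiveBLAzer B/G FRET substrate.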

[5] = qHTS assay for small molecule agonists of the antioxidant response element (ARE) signaling pathway - cell viability counter screen (AID 743203; calls by dose curve; note: nearly all actives have a fitted effect of over 55% in size)
Outline: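 Parallel cytotoxicity read-out for the ARE-bla screen: HepG2 reporter cells, 16 hrs with compounds, then CellTiter-Glo luminescence.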

[6] = qHTS assay for small molecule activators of the heat shock response signaling pathway (AID 743210; active = well fitted activation curve with a large enough effect in the signal ratio in the repeat runs, with a control signal flat, not every such curve was filed as active; the % refers to the signal ratio; note: series mostly up to about 63 µM)
Outline: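 Compound exposure lasted 5 h at 37 C in HeLa cells carrying a heat-shock-element-driven beta-lactamase reporter. Read-out: fluorescence intensity after 2.5 h room-temperature loading with LiveBLAzer B/G FRET substrate.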

[7] = target: Peroxisome proliferator-activated receptor delta (Homo sapiens) (UniProt Q03181); assay: qHTS assay to identify small molecule agonists of the peroxisome proliferator-activated receptor delta (PPARd) signaling pathway (AID 743212; calls by dose curve;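 note: HEK293H cells with PPARd UAS beta-lactamase reporter GeneBLAzer system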)
Sequence of Peroxisome proliferator-activated receptor delta (Homo sapiens) (Q03181 whole entry, looked up): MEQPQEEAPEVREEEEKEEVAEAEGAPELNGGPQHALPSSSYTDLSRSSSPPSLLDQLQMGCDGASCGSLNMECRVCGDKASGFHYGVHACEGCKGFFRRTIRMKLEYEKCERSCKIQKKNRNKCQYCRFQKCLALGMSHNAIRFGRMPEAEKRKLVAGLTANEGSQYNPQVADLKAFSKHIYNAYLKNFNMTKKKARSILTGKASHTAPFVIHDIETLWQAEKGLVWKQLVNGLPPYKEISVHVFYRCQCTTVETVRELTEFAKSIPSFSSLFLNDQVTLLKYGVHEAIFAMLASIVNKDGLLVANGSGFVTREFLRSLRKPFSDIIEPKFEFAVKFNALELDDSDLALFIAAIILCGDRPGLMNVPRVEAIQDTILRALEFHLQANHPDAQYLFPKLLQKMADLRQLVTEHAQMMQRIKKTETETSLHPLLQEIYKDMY
Outline: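 Beta-lactamase reporter readout: a ratiometric FRET signal from the LiveBLAzer substrate after 2 h at room temperature. Compound exposure at 37 °C in PPARδ-bla HEK293H cells driven by an upstream activator sequence.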

[8] = qHTS assay to identify small molecule antagonists of the peroxisome proliferator-activated receptor delta (PPARd) signaling pathway - cell viability counter screen (AID 743213); note: nearly all actives have a fitted effect of over 50% in size
Outline: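 Cytotoxicity counter screen: CellTiter-Glo luminescence read 30 min after addition, in the same wells as the reporter assay. There, PPARd UAS-bla HEK293H cells (3000/well) were treated 17 h at 37 C with compound and 300 nM L165041.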

[9] = target: Peroxisome proliferator-activated receptor delta (Homo sapiens) (UniProt Q03181); assay: qHTS assay to identify small molecule antagonists of the peroxisome proliferator-activated receptor delta (PPARd) signaling pathway (AID 743215; active = well fitted inhibition curve with a large enough effect in the signal ratio in the repeat runs, not every such curve was filed as active; the % refers to the signal ratio;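 note: cells stimulated with agonist L165041 at 300 nM final during compound exposure; series mostly up to about 62 µM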)
Outline: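 Screen format: qHTS, antagonist mode. HEK293H PPARd-bla cells received compound and 300 nM L165041 (final), 17 h, 37 C. Beta-lactamase detected via FRET substrate fluorescence, 2 h, room temperature.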

[10] = qHTS assay to identify small molecule agonists of the farnesoid-X-receptor (FXR) signaling pathway - cell viability counter screen (AID 743218); note: nearly all actives have a fitted effect of over 45% in size
Outline: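 Same-well cytotoxicity check on FXR-UAS-bla HEK 293T cells: 5 h attachment, 16 h compound at 37 C, CellTiter-Glo luminescence read at room temperature after 30 min.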

[11] = qHTS assay to identify small molecule antagonists of the farnesoid-X-receptor (FXR) signaling pathway - cell viability counter screen (AID 743221; active = well fitted cell-killing curve with a large enough effect in the repeat runs, not every such curve was filed as active; note: nearly all actives have a fitted effect of over 50% in size)
Outline: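 Here viability was scored by luminescence after CellTiter-Glo addition to wells already read for beta-lactamase. Prior treatment: compound plus CDCA (50 uM final), 16 h, 37 C, HEK 293T FXR-bla cells.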

[12] = qHTS assay to identify small molecule agonists of the vitamin D receptor (VDR) signaling pathway - cell viability counter screen (AID 743224); note: series mostly up to about 63 µM; nearly all actives have a fitted effect of over 50% in size
Outline: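 Counter screen for cytotoxicity: VDR-bla cells at 2,000 cells/well, 16 h compound exposure, then CellTiter-Glo luminescence after the beta-lactamase measurement.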

[13] = qHTS assay for small molecule activators of the heat shock response signaling pathway - cell viability counter screen (AID 743209); note: nearly all actives have a fitted effect of over 50% in size
Outline: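 To flag cytotoxic compounds, HSE-bla HeLa cells plated at 1500 cells/well were dosed for 5 h at 37 C, followed by the reporter FRET read and then CellTiter-Glo, with luminescence recorded 30 min after reagent addition.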

[14] = qHTS assay to identify small molecule agonists of the peroxisome proliferator-activated receptor delta (PPARd) signaling pathway - cell viability counter screen (AID 743211); note: nearly all actives have a fitted effect of over 55% in size
Outline: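 In the same wells used for beta-lactamase reporter measurement, cytotoxicity is scored by CellTiter-Glo. HEK293H PPARd-bla cells receive compound for 17 h at 37C following a 5 h settling period.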

[15] = target: Bile acid receptor (Homo sapiens) (UniProt Q96RI1); assay: qHTS assay to identify small molecule antagonists of the farnesoid-X-receptor (FXR) signaling pathway (AID 743217; active = well fitted inhibition curve with a large enough effect in the signal ratio in the repeat runs, not every such curve was filed as active; the % refers to the signal ratio)
Sequence of Bile acid receptor (Homo sapiens) (Q96RI1 whole entry, looked up): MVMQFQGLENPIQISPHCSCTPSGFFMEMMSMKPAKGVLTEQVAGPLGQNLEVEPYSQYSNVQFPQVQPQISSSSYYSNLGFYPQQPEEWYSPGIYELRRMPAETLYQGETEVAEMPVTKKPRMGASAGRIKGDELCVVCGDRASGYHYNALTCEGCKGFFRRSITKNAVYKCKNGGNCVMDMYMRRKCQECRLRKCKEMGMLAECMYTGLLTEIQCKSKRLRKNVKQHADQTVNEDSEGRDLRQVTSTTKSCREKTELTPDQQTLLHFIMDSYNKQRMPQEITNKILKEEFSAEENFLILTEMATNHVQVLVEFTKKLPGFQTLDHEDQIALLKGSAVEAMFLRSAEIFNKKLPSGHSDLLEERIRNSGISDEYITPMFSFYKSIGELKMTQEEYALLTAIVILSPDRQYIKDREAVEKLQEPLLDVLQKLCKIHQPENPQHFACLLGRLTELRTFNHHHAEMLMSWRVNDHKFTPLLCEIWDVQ
Outline: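 Quantitative HTS, beta-lactamase reporter format: FXR-UAS-bla HEK 293T cells co-treated 16 h at 37 °C with compounds and 50 uM final chenodeoxycholic acid, then read by B/G FRET fluorescence.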

[16] = target: Bile acid receptor (Homo sapiens) (UniProt Q96RI1); assay: qHTS assay to identify small molecule agonists of the farnesoid-X-receptor (FXR) signaling pathway (AID 743220; active = well fitted activation curve with a large enough effect in the signal ratio in the repeat runs, not every such curve was filed as active; the % refers to the signal ratio)
Outline: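 FXR-UAS-bla HEK 293T cells carrying a UAS-driven beta-lactamase reporter were plated for 5 h at 37C/5% CO2, then exposed to DMSO-dissolved Tox21 10K compounds for 16 h at 37C. A LiveBLAzer B/G FRET substrate was loaded for 2 h at room temperature before fluorescence reading.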

[17] = target: Vitamin D3 receptor (Homo sapiens) (UniProt P11473); assay: qHTS assay to identify small molecule agonists of the vitamin D receptor (VDR) signaling pathway (AID 743222; calls by dose curve)
Sequence of Vitamin D3 receptor (Homo sapiens) (P11473 whole entry, looked up): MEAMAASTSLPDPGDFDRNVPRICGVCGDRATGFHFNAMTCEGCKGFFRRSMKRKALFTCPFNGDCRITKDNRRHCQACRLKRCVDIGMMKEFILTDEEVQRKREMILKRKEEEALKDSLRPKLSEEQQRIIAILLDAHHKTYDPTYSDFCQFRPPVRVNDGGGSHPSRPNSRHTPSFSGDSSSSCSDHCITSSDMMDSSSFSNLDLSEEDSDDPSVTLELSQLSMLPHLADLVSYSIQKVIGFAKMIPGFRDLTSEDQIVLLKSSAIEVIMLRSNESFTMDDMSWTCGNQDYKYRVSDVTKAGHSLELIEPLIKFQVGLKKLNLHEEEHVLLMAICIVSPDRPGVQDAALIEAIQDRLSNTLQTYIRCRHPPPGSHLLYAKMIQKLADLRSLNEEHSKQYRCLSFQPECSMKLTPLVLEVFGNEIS
Outline: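 Using LiveBLAzer B/G FRET detection, agonism was scored in VDR-bla cells exposed overnight (16 h, 37C) to DMSO-dissolved compounds; substrate incubation was 2 h at room temperature.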

[18] = target: Vitamin D3 receptor (Homo sapiens) (UniProt P11473); assay: qHTS assay to identify small molecule antagonists of the vitamin D receptor (VDR) signaling pathway (AID 743223; active = well fitted inhibition curve with a large enough effect in the signal ratio in the repeat runs, not every such curve was filed as active; the % refers to the signal ratio)
Outline: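 Inhibition of agonist-driven VDR signalling is scored in VDR-bla cells: 3 nM final 1alpha,25-dihydroxyvitamin D3 plus compound, 16 h at 37C, then beta-lactamase detection by FRET substrate fluorescence after 2 h.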

[19] = qHTS assay for small molecule agonists of the antioxidant response element (ARE) signaling pathway (AID 743202; active = well fitted activation curve with a large enough effect in the signal ratio in the repeat runs, not every such curve was filed as active; the % refers to the signal ratio)
Outline: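 After 16 hours of compound treatment at 37 C, HepG2 cells with a stably integrated ARE-driven beta-lactamase reporter were loaded 2 hours at room temperature with LiveBLAzer B/G FRET substrate and fluorescence intensity measured.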

[20] = qHTS assay to identify small molecule antagonists of the peroxisome proliferator-activated receptor gamma (PPARg) signaling pathway - cell viability counter screen (AID 743194); note: nearly all actives have a fitted effect of over 55% in size
Outline: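 Viability was measured as CellTiter-Glo luminescence in GeneBLAzer PPARg UAS-bla HEK293H cells. These cells had been exposed 17 h at 37 C to compounds together with rosiglitazone at 50 nM final, with the beta-lactamase readout taken in the same wells.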

Measured: Potency

C#CCN[C@@H]1CCc2ccccc21
not listed: [13] | [14] | [15] | [16] | [17] | [18] | [19] | [20]
inactive: all other assays above

CCCCOC(=O)C(C)O (configuration not stated)
not listed: [9] | [19] | [20]
inactive: all other assays above

CC(C)c1ccc(C=O)cc1
not listed: [9] | [15] | [16] | [18] | [20]
inactive: all other assays above

CC(C)[C@H]1CC[C@H](C)C[C@@H]1O
not listed: [4] | [6] | [9] | [13]
inactive: all other assays above

CC1(C)O[C@H]2CC(=O)OC[C@]23[C@H]2CC[C@@]4(C)[C@H](c5ccoc5)OC(=O)[C@H]5O[C@]54[C@]2(C)C(=O)C[C@@H]13
not listed: [4] | [6] | [15] | [16]
inactive: all other assays above

OCC1CCC(CO)CC1 (configuration not stated)
not listed: [4] | [10] | [14]
inactive: all other assays above

Cc1ccc(C(C)NC(=O)[C@@H](NC(=O)OC(C)C)C(C)C)cc1 (some centres not stated)
not listed: [4] | [9] | [17] | [18]
inactive: all other assays above

CC(CO)(CO)CO
not listed: [4] | [6] | [8] | [9] | [15] | [16]
inactive: all other assays above

CCOC(=O)CC1(C)OCC(C)O1 (configuration not stated)
not listed: [4] | [9] | [11] | [15] | [16] | [17] | [18]
inactive: all other assays above

CC(=O)CC(=O)OC(C)(C)C
not listed: [4] | [6] | [9] | [11] | [14] | [15] | [16] | [19]
inactive: all other assays above

Cc1ccc(C(=O)O)cc1[N+](=O)[O-]
not listed: [4] | [7] | [8] | [9] | [15] | [16] | [18]
inactive: all other assays above

O=C1CCCCO1
not listed: [4] | [14] | [15] | [16]
inactive: all other assays above

Source: PubChem BioAssay (Tox21)
